Compounds with a hit are over-represented: about 2.5% of the library has one in this group of screens.
PG9 binder: PG9 antibody binding by small molecule; AID 624416; actives 0.43% (n = 360,000); inhibition, % at 6.7 µM; TR-FRET gp120-PG9 antibody binding; in the data active = inhibition above about 8.5%
Granule exo inh: blocks lytic granule exocytosis. inhibition, % at 10 µM. AID 651702. TALL-104 LAMP-1 surface exposure, flow cytometry; cells stimulated with thapsigargin and PMA. actives 0.66% (n = 360,000);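 active = inhibition above about 55%, limit read from the data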
rCAG binder: r(CAG) repeat RNA binding; TO-PRO-1 dye displacement fluorescence; actives 1.3% (n = 370,000); inhibition, % at 3 µM;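 active = inhibition above the plate cutoff, the mean of all test compounds on that plate plus 3 SD, cut at about 35% in these data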;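 also: higher means more dye released from RNA so lower well fluorescence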
ABCB6 inh MLPCN: blocks the human ABCB6 transporter; K562-ABCB6 porphyrin accumulation, flow cytometry, 1 h; active compounds read low; fluorescence ratio to DMSO, % at 10 µM; actives 0.19% (n = 360,000);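 active = fluorescence ratio to DMSO below 75%, the collection mean minus 3 SD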;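 also: signal is porphyrin accumulated inside mitochondria; lower ratio means ABCB6 inhibition with less porphyrin fluorescence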
Target sequence (Q9NP58 whole entry, looked up): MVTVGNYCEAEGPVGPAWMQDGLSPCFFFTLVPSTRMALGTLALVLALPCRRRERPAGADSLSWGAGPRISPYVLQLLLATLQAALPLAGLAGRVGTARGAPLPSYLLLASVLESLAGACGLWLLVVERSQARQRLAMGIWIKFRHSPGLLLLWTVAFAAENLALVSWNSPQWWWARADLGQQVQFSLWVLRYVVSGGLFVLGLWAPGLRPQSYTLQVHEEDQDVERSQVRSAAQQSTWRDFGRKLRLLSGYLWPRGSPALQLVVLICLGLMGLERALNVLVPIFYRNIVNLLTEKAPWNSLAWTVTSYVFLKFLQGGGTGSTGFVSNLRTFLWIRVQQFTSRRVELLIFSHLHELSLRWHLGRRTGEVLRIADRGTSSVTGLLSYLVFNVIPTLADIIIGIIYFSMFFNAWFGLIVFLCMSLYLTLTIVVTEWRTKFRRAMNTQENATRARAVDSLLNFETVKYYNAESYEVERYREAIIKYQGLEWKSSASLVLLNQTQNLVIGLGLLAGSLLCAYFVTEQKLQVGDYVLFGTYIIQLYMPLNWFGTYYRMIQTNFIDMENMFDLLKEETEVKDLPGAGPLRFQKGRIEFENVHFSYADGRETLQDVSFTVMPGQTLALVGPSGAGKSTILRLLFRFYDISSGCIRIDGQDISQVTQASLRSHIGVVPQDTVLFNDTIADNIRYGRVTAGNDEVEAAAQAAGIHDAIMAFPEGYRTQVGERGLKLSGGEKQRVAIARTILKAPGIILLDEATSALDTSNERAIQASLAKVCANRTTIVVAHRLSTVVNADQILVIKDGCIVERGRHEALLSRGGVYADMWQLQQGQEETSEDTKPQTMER
rCAG binder conf: r(CAG) RNA repeat binding, confirmation | shares compounds with rCAG binder | actives 70% (n = 4,300) | TO-PRO-1 dye displacement fluorescence | AID 652065 | inhibition, % at 3 µM;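 active = inhibition above a per-plate cutoff, the mean inhibition of sample wells plus 3 SD, cut at about 35% in these data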;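 also: loss of TO-PRO-1 fluorescence as compound displaces dye from 1x1 AA loop RNA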
dCAG dye counter: counter-screen for rCAG RNA binders: DNA CAG dye complex inhibitors. shares compounds with rCAG binder. d(CAG) DNA oligo TO-PRO-1 dye displacement, fluorescence. inhibition, % at 3 µM. actives 94% (n = 4,300). AID 652068;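 active = inhibition above its plate's cutoff, the mean test-well inhibition plus 3 SD, cut at about 4.8% in these data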;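 also: hits displace the dye from DNA and so lower well fluorescence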
Each line names hits and unclear results; the compound was inactive in the other large screens (follow-up assays come after a bar, where shown).

N#Cc1cnc(NN)nc1	none
CCCCCOC(=O)Nc1ccc(S(=O)(=O)Nc2cccc([N+](=O)[O-])c2)cc1	rCAG binder 48 | rCAG binder conf 45 | dCAG dye counter 10
Cc1cc(C(=O)N2CCC2(C)C(=O)NCCC#N)nn1C (stereo unspecified)	none
O=C(N/N=C/c1cccc([N+](=O)[O-])c1)c1cc(-c2ccc3c(c2)OCO3)n[nH]1	none
Cc1ccc(S(=O)(=O)N2CCN(C(=O)C3CSC4(C)CCC(=O)N34)CC2)cc1C (stereo unspecified)	none
COc1cc(/C=N\NC(=O)C2COc3ccccc3O2)cc(OC)c1O (stereo unspecified)	none
CCOc1ccc(S(=O)(=O)Nc2cc(NS(=O)(=O)c3ccc(OCC)cc3)cc(C(=O)O)c2)cc1	rCAG binder 58 | rCAG binder conf 60 | dCAG dye counter 24
O=C(OCN1C(=O)c2ccccc2C1=O)c1cc(S(=O)(=O)N2CCOCC2)ccc1F	none
COC(=O)c1sccc1NC(=O)c1ccccc1C(=O)O	none
Cc1ccccc1C(=O)NNC(=O)C1CC(=O)N(c2ccc3c(c2)OCCO3)C1 (stereo unspecified)	none
Cc1ccc2[nH]c(=O)c3cc(C(=O)NCCC(C)C)sc3c2c1	none
CC(CCc1ccccc1)NC(=O)C(Cc1ccccc1)NC(N)=O (stereo unspecified)	none
O=C(N/N=C/c1ccc(N2CCOCC2)cc1)c1ccccc1NS(=O)(=O)c1cccs1	rCAG binder 66 | rCAG binder conf 50 | dCAG dye counter 17
CS(=O)(=O)c1ccc2nc(NC(=O)Nc3ccc(Cl)cc3)sc2c1	rCAG binder 60 | rCAG binder conf 54 | dCAG dye counter 34
CC(=O)NNc1cc(C)nc(N)n1	rCAG binder 66 | rCAG binder conf inactive | dCAG dye counter inactive
COc1cc(/C=N/NC(=O)[C@H](Cc2c[nH]c3ccccc23)NC(=O)OCC(C)C)cc([N+](=O)[O-])c1O	rCAG binder 70 | rCAG binder conf 48 | dCAG dye counter 17
O=c1[nH]cnc(O)c1C(c1ccc([N+](=O)[O-])cc1)c1c(O)nc[nH]c1=O	none
CC1(C(=O)NS(=O)(=O)c2ccccc2Cl)CCN1C(=O)c1ccccc1CCc1ccccc1 (stereo unspecified)	rCAG binder 57.1 | rCAG binder conf 63.0 | dCAG dye counter 18.9
Cc1ccnc(NS(=O)(=O)c2ccc(NC(=O)c3cc(-c4ccccc4)nc4ccccc34)cc2)n1	rCAG binder 45 | rCAG binder conf 56 | dCAG dye counter 16
O=C1COc2ccc(C(=O)COC(=O)c3cnc(Cl)c(Cl)c3)cc2N1	none
O=C(O)CN1C(=O)/C(=C\c2cccc(OCc3ccccc3)c2)SC1=S	rCAG binder 81 | rCAG binder conf 72 | dCAG dye counter 35
COc1ccc(C(C)=O)cc1CSc1nnc(-c2ccncc2)n1C	none
Cc1cccc(NC2=NCC(=O)N2Cc2cccs2)c1	none
COc1cc(C=NNC(=O)c2ccccc2NS(=O)(=O)c2cccs2)cc(OC)c1O	rCAG binder 42 | rCAG binder conf 51 | dCAG dye counter 12
COc1ccc(OC)c(C=NNC(=O)c2ccccc2NS(=O)(=O)c2cccs2)c1	rCAG binder 60 | rCAG binder conf 50 | dCAG dye counter 15
O=C1NC(c2cc(Cl)cc([N+](=O)[O-])c2O)Nc2ccccc21 (stereo unspecified)	rCAG binder 35 | rCAG binder conf 80 | dCAG dye counter 45
Cc1ccc(F)c(NC(=O)/C(C#N)=C(\O)c2ccc(C(C)(C)C)cc2)c1	rCAG binder 89 | rCAG binder conf 90 | dCAG dye counter 61
COc1ccc2c(C)c(CC(=O)N3C[C@H]4C[C@@H](C3)c3cccc(=O)n3C4)c(=O)oc2c1OC	none
COc1ccccc1C1CC(=O)Oc2cc(C)c(Cl)c(C)c21 (stereo unspecified)	none
O=C(O)c1cccc(-n2cccc2/C=C2/NC(=O)N(c3ccc(Cl)cc3)C2=O)c1	rCAG binder 72 | rCAG binder conf 69 | dCAG dye counter 30
CCc1ccc(N=C2NC(=O)/C(=C/c3cc(OC)c(O)c(OC)c3)S2)cc1	rCAG binder 42 | rCAG binder conf 40 | dCAG dye counter 16
Cc1ccc(NC(=S)NNC(=O)c2cccc([N+](=O)[O-])c2)cc1Cl	rCAG binder 73 | rCAG binder conf 70 | dCAG dye counter 24
O=C(NCc1ccccc1)c1c[nH]c2ccc(S(=O)(=O)Nc3ccc4c(c3)OCCO4)cc2c1=O	rCAG binder 37 | rCAG binder conf inactive | dCAG dye counter 12
COc1cccc(C2=CC(=O)CCC2)c1	none
COc1ccc(C(=O)Nc2ccc(S(=O)(=O)N3CCCC3)cc2)cc1	none
CCOc1ccc(S(=O)(=O)N(C)CC(=O)NCc2ccco2)cc1	none
CC(Sc1ccc(S(=O)(=O)N(C)C)cn1)C(=O)NC1CCCC1 (stereo unspecified)	none
O=C(O)CCCc1ccc2ccc3cccc4ccc1c2c34	rCAG binder 47 | rCAG binder conf inactive | dCAG dye counter 7.5
O=C(CNC(=O)N1CC(=O)Nc2ccccc21)NCc1ccc(F)cc1	none
O=Cc1ccc(-c2nc3ccccc3s2)o1	none
Cc1ccc(Sc2ccc(S(=O)(=O)Nc3ccc(CC(=O)O)cc3)cc2)cc1C	rCAG binder 52 | rCAG binder conf 44 | dCAG dye counter 14
Fc1ccc(-c2nc3c4ccccc4ccn3c2Cc2cccc(F)c2)cc1	none (no result: Granule exo inh, ABCB6 inh MLPCN)
COc1cc(Cl)cc(C(c2c(C(=O)O)[nH]c3ccccc23)c2c(C(=O)O)[nH]c3ccccc23)c1O	rCAG binder 92 | rCAG binder conf 73 | dCAG dye counter 38
CC(C)CSC1=NSC2=NC(=O)/C(=C\c3coc4ccccc4c3=O)C(=N)N12	rCAG binder 61 | rCAG binder conf 59 | dCAG dye counter 55
COC(=O)c1sc(-c2ccccc2)cc1NC(=O)C1CC1	none
Cn1c(=O)c(C#N)c(-c2ccc(F)cc2)c2cc(C(=O)c3cc(Cl)cc(Cl)c3O)cnc21	rCAG binder 74.7 | rCAG binder conf 82.9 | dCAG dye counter 41.3
CCN=C1NC(CCc2ccccc2)C(C(=O)OC)=C(C)N1Cc1ccccc1C(F)(F)F (stereo unspecified)	none (no result: Granule exo inh, ABCB6 inh MLPCN)
O=C(O)c1ccc(Cl)c(S(=O)(=O)Nc2ccccc2C(=O)Nc2ccc(Cl)cc2)c1	rCAG binder 45 | rCAG binder conf 46 | dCAG dye counter 17
COc1ccc(/C=N/NC(=O)c2cccnc2)cc1COc1ccc(NC(C)=O)cc1	none
